# Data published in paper PMC4336329 (PLoS ONE, 2015).
# The whole screen tested about 310,000 compounds, of which about 14,000 (4.5%) showed an effect of 50% or more. The effect is printed as a negative number. For the sample, strong results were picked, then their nearest neighbours and some compounds at random.
# Molecular target: human ether-à-go-go-related gene (hERG) potassium channel (human, UniProt Q12809)
# Test: primary screen, population patch clamp on CHO cells stably expressing hERG; higher = less effect of the substance
# 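Further: peak tail current of the secondary pulse compared with the same well before compound.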
# Sequence of human ether-à-go-go-related gene (hERG) potassium channel (Q12809 whole entry, looked up): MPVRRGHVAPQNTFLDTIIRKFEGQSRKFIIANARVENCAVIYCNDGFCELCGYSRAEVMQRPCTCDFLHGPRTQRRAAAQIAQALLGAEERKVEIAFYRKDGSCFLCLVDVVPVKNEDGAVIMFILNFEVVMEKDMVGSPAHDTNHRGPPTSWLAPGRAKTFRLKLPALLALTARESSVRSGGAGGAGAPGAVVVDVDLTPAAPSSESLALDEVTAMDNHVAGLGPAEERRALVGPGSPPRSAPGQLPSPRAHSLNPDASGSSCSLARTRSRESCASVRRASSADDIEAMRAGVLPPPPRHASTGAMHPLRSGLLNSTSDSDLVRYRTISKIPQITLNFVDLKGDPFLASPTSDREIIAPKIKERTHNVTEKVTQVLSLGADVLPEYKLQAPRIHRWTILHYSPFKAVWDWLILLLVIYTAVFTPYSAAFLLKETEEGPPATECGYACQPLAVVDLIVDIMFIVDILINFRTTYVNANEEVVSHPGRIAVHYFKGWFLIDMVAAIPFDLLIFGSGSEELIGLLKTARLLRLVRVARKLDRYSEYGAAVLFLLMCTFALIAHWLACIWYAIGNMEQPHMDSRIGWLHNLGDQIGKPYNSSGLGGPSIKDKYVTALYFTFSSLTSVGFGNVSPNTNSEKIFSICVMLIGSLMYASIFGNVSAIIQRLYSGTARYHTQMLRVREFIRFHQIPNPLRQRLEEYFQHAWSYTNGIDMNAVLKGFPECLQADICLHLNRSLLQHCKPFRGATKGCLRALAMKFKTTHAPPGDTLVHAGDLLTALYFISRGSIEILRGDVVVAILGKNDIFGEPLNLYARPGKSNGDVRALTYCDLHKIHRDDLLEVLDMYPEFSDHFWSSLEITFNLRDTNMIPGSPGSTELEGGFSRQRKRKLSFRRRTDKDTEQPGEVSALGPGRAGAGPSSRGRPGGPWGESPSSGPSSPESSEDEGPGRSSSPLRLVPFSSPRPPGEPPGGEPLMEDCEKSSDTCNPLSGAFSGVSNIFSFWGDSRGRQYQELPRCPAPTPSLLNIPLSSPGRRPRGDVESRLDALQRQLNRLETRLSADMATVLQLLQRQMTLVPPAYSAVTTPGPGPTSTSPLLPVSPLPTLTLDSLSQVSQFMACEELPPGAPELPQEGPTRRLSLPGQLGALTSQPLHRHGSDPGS
row,SMILES,"hERG current change (%, negative = inhibition) at 10uM [%]"
1,CC1CCC2(CC1)NC(=O)N(CC(=O)NCc1ccc(F)cc1)C2=O (centres unmarked),-21.2
2,CCc1ccc2[nH]c3nc(N/N=C/c4ccc(O)cc4O)nnc3c2c1,3.31
3,COc1ccccc1C1OC(c2cccc([N+](=O)[O-])c2)=NN1C(C)=O (centres unmarked),-62
4,O=C(NNS(=O)(=O)c1ccc([N+](=O)[O-])cc1)c1ccc([N+](=O)[O-])cc1,28.6
5,CN(C)S(=O)(=O)n1cnc([C@H]2c3c(ncn3Cc3ccccc3)C[C@H]3COC(=O)[C@@H]32)c1,-4.15
6,COc1ccccc1C1CCN(Cc2ccccc2)CC1,-34.5
7,CCOc1ccc(OCC)c(S(=O)(=O)N2CCC(C)CC2)c1,-29.4
8,O=C1C=C(c2ccc3ncccc3c2)C[C@@H](c2ccc(F)cc2)C1,-62.5
9,COc1ccc(C(=O)N2CCN(c3ccc([N+](=O)[O-])c(NCCc4ccc(OC)c(OC)c4)c3)CC2)cc1,4.2
10,O=C(NCCNc1ccccc1[N+](=O)[O-])c1cc(F)c(F)cc1Cl,-52.1
11,O=C(Nc1ccccc1NC(=O)NC1CCCCC1)NC1CCCCC1,0.961
12,Nc1c(C(=O)CSc2nnc(Nc3ccc(F)cc3)s2)c(=O)[nH]c(=O)n1C1CC1,0.202
13,C=CCN1C(=O)c2ccc(C(=O)OCC(=O)N3CCN(c4ccccc4)CC3)cc2C1=O,7.02
14,O=C1c2ccccc2N2C(=O)c3ccccc3[C@H]2N1c1ccccc1,-22.4
15,CNCc1ccccc1Sc1cccc2ccccc12.O=C(O)/C=C\C(=O)O,-45.4
16,Cc1cccn2c(=O)nc(SCC(=O)NCc3ccco3)nc12,1.37
17,CCC(c1nnnn1CCOC)N1CCN(Cc2ccccc2OC)CC1.Cl (centres unmarked),-6.05
18,OCC1CCCN(c2ncnc3scc(-c4ccccc4)c23)C1 (centres unmarked),3.73
19,O=C(NCC(=O)N1CCCC1C(=O)O)OC1CCCCC1 (centres unmarked),-6.8
20,CN(c1ccc(OCC(=O)NCCc2ccccc2)cc1)S(=O)(=O)c1ccc(Cl)cc1,15.2
21,CC1CCCN(C(=O)c2ccc(Br)c(S(=O)(=O)N3CCOCC3)c2)C1 (centres unmarked),-7.24
22,CC(=O)N(Cc1ccco1)Cc1cc2cccc(C)c2n2nnnc12,-3.36
23,NC(=O)C1CCCN(C(=O)c2ccc3nc(Cc4cccc(Cl)c4)oc3c2)C1 (centres unmarked),-11.5
24,O=C(O)C(=O)O.O=[N+]([O-])c1cccc(OCCCN2CCC(Cc3ccccc3)CC2)c1,-78.1
25,Cc1ccc(CN2CCN(Cc3ccccc3F)CC2)cc1.O=C(O)C(=O)O,-12.2
26,N/C(=N\OC(=O)c1ccc(F)cc1)c1ccc(Br)cc1,15.4
27,C1CCCCCC2(CCCCC1)OCC(CN1CCOCC1)O2 (centres unmarked),-20.5

row,SMILES,"hERG current change (%, negative = inhibition) at 10uM [%]"
1,O=C(CN1CCN(c2ccc(F)cc2)CC1)NCc1ccc(F)cc1,-43.9
2,O=C(c1ccccc1)c1ccc(OCC(O)CN2CCN(S(=O)(=O)N3CCCCC3)CC2)cc1 (centres unmarked),-73.5
3,COC(=O)c1ccccc1NC(=O)CN1CCC(n2nnc3cc(F)ccc32)CC1,-14.3
4,COc1ccccc1N1CCN(C2CCCN(Cc3ccccc3OCCO)C2)CC1 (centres unmarked),-25.5
5,O=C(c1cc2nc(-c3ccc(F)cc3)cc(C(F)(F)F)n2n1)N1CCCCC1c1cccnc1 (centres unmarked),-80.2
6,COCCN(C(=S)Nc1cc(C)ccc1C)C(C)c1cccnc1 (centres unmarked),-25.4
7,CC(=O)c1cc(CN2CCC(N3CCC(C(=O)N4CCCC4)CC3)CC2)cs1,-2.23
8,O=C(NC(=S)Nc1cccc(-c2ccc(CO)o2)c1)c1cccs1,23.7
9,O=C(c1ccc(Br)cc1)N1CCC2(CC1)NCCc1[nH]cnc12,-65.8
10,CCCCNC(=O)CCn1nc(-c2ccccc2)ccc1=O,-40
11,Nc1c(Cl)cc(-c2csc(N3CCCC3c3nc4cc(Cl)c(Cl)cc4n3CCOCCO)n2)cc1Cl (centres unmarked),-0.601
12,Cl.O=C(C(c1ccccc1)c1ccccc1)N1CCN(CC(O)COc2ccccc2)CC1 (centres unmarked),-13.7
13,COc1ccc(NC(=S)N2CCN(c3ccccn3)CC2)cc1,-0.967
14,Cc1ccc(S(=O)(=O)CCC(=O)Nc2ccc3c(c2)OCO3)cc1,-16
15,COc1ccc2c(c1)[nH]c1c(N3CCN(Cc4ccc5c(c4)OCO5)CC3)ncnc12,-74
16,Br.CCC(C)N1Cc2ccccc2C1=N (centres unmarked),2.75
17,NC(=O)C1CCN(c2cc(Cl)ccc2[N+](=O)[O-])CC1,3.89
18,Cc1ccc(OCC(=O)NC(C)c2ccc(Cl)c(Cl)c2)c([N+](=O)[O-])n1 (centres unmarked),-21.4
19,OC(COc1ccccc1)Cn1c2ccccc2c2ccccc21 (centres unmarked),6
20,CCCOc1ccc(C(C)=O)cc1CC(C(N)=O)C(N)=O,14.9
21,CCC(=O)N(CCC(c1ccccc1)c1ccco1)Cc1cccs1 (centres unmarked),-15.9
22,COc1ccc(-c2nnc(SCC(=O)N(C)C3CCS(=O)(=O)C3)n2N)cc1OC (centres unmarked),19.8
23,C[C@H]1CN(C2CCCCC2)C(=O)[C@@H]1CC(=O)NCc1ccccc1,-6.72
24,COc1ccccc1COCC(O)CN1CCCCC1CO.O=C(O)C(=O)O (centres unmarked),18.6
25,CCC(=O)c1ccc(OCC(O)CN2CCN(S(=O)(=O)c3ccc(NC(C)=O)cc3)CC2)cc1 (centres unmarked),-20.5
26,Cc1ccccc1Nc1c(-c2ccc(N3CCOCC3)cc2)nc2cnccn12,-1.1
